# POLI inh: qHTS for Inhibitors of Polymerase Iota; DNA polymerase iota (Homo sapiens), Q9UNA4; Pol iota fluorescent replication assay, 10 min; Potency, µM (top dose mostly 115 µM), for the others: top-dose activity, negative = inhibition, actives largely listed as inhibitors; 390,000 tested, 1% active; AID 588590, 2011; also: potency is read from the fitted curve at half-maximal effect
# Target sequence (Q9UNA4 whole entry, looked up): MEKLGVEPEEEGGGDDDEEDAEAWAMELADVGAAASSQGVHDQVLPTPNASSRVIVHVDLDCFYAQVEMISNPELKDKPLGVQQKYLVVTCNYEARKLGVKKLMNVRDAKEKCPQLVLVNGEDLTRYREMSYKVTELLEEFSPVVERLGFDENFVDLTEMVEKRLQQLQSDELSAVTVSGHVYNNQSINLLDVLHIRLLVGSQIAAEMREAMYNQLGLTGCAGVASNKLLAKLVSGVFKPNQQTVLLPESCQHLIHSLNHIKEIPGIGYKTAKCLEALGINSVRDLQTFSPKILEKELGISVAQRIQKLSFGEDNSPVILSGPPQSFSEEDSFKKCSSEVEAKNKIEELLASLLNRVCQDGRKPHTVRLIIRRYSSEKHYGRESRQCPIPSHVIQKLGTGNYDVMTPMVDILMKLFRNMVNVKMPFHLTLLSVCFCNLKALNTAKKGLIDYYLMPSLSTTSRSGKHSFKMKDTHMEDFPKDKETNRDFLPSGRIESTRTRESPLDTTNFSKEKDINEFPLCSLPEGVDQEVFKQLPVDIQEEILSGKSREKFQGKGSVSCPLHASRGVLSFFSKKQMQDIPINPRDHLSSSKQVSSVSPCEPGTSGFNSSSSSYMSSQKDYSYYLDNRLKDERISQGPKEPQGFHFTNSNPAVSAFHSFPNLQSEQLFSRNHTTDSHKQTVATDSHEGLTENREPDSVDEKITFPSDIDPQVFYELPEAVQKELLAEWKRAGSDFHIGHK
#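 Pol iota at 10 nM preincubated 15 min with compounds at room temperature; reaction started with fluorescent substrate, 50 nM final. Fluorescence read kinetically at 0 and 10 min; buffer-only wells as negative control.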
# Pol kappa inh-1: qHTS for Inhibitors of Polymerase Kappa. DNA polymerase kappa (Homo sapiens), Q9UBT6. purified Pol kappa, fluorescent DNA synthesis assay, 10 min. Potency, µM (doses to about 107 µM), without a hit: at the top dose activity, negative = inhibition, most hits filed as inhibitors. 400,000 tested, 0.53% active. AID 588579, 2011; also: potency is read from the fitted curve at half-maximal effect; % is scaled to controls: 0 for no effect and ±100 for the full control effect
#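 Pol kappa 10 nM + cpd, 15 min RT; start w/ substrate 50 nM final; fluorescence kinetic read, 0 and 10 min. Neg ctrl: buffer, no enzyme.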
# Pol beta inh: qHTS Assay for Inhibitors of DNA Polymerase Beta. Pol beta primer extension/strand displacement, fluorescence kinetic. Potency, µM (highest dose often 114 µM), inactives show at the highest dose activity change, negative = inhibition, usual class: inhibitors. 340,000 tested, 1.3% active. AID 485314, 2010; also: potency is read from the fitted curve at half-maximal effect; % is scaled to controls: 0 for no effect and ±100 for the full control effect
#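 Reaction started by 50 nM substrate onto compound-treated Pol beta (10 nM, 15 min preincubation, room temperature); plates read at 0 min and 10 min. Normalized concentration-effect data fitted by four-parameter Hill equation.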
# Pol eta inh-1: qHTS for Inhibitors of Polymerase Eta | Potency, µM (titrated, usually from 114 µM), for the others: at the highest dose activity change, negative = inhibition, usual class: inhibitors | recombinant Pol eta, fluorescent DNA replication assay | 390,000 tested, 1.2% active | DNA polymerase eta (Homo sapiens), Q9Y253; also: potency is read from the fitted curve at half-maximal effect; % is scaled to controls: 0 for no effect and ±100 for the full control effect
#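 Pol eta (10 nM) was preincubated with compounds for 15 min at room temperature, after which fluorescent replication substrate (50 nM final) was added to start the reaction. Fluorescence was read kinetically at 0 and 10 min.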
# WRN inhibitor: qHTS for Inhibitors of WRN Helicase; WRN helicase unwinding, fluorescent forked duplex, kinetic; 360,000 tested, 0.46% active; Potency, µM (series often up to 114 µM), for the others: at the highest dose activity change, negative = inhibition, hits mostly inhibitors; also: potency is read from the fitted curve at half-maximal effect; % is scaled to controls: 0 for no effect and ±100 for the full control effect; nearly all actives have a fitted effect of over 55% in size
#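 Screening of the MLSMR collection measured strand separation of a quenched forked DNA duplex (100 nM) by 20 nM WRN with 2 mM ATP, all final. Compounds were preincubated with enzyme 15 min at room temperature.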
# GALK inh confirm: Confirmation Assay for Inhibitors of Human Galactokinase (GALK); shares compounds with Pol eta inh-1; purified GALK, Kinase-Glo ATP depletion luminescence; Potency, µM (doses to about 115 µM), inactives show top-dose activity, negative = inhibition, most hits filed as inhibitors; 150 tested, 70% active
# GALK redox cs: Confirmatory Assay for Inhibitors of Human Galactokinase (GALK): Phenol-HRP redox assay counterscreen; shares compounds with Pol eta inh-1; Phenol red-HRP H2O2 redox cycling, absorbance 600 nm; Potency, µM (titrated, usually from 115 µM), without a hit: top-dose activity change, negative = H2O2 signal, most hits filed as inhibitors; 150 tested, 40% active; AID 2035, 2009
# HEK293 viability: Secondary Assay for Inhibitors of Human Galactokinase (GALK): HEK-293 Cell Viability Assay. shares compounds with Pol eta inh-1. HEK-293 viability, ATP luminescence (CellTiter-Glo), 24/48 h. Potency, µM (series often up to 46.1 µM), inactives show at the highest dose activity change, negative = cytotoxicity, usual class: inhibitors. 170 tested, 10% active. AID 2547, 2010; also: potency is read from the fitted curve at half-maximal effect; % is scaled to controls: 0 for no effect and ±100 for the full control effect
# Pol kappa inh-2: qHTS for Inhibitors of Polymerase Kappa: Confirmatory Assay for Cherry-picked Compounds | purified Pol-kappa, fluorescent strand-displacement substrate | shares compounds with Pol eta inh-1 | Potency, µM, most hits filed as inhibitors | AID 720501, 2013 | 920 tested, 76% active; also: potency is read from the fitted curve at half-maximal effect
# Pol eta inh-2: qHTS for Inhibitors of Polymerase Eta: Confirmatory Assay for Cherry-picked Compounds; 2,600 tested, 64% active; Potency, µM, actives largely listed as inhibitors; Pol eta primer extension, TAMRA/BHQ fluorescence, 10 min; shares compounds with Pol eta inh-1; also: potency is read from the fitted curve at half-maximal effect
# Active calls of the source: *; ? = inconclusive; . = no result given; [ ] = dose if it differs, or a comment. This is a sample that favours compounds with a hit; in the whole collection about 2.3% have one here. Calls follow the shape of the dose curve; as a rule, active = well fitted curve in the direction sought with a large enough effect; inconclusive = small, poorly fitted or top-dose-only effect, or another doubt; inactive = no such curve, though single readings can be large; an effect the other way counts as inactive or inconclusive.
SMILES,POLI inh,Pol kappa inh-1,Pol beta inh,Pol eta inh-1,WRN inhibitor,Pol eta inh-2,others
COc1cc(/C=C2/CCCC(C(=O)C(F)(F)F)=C2O)ccc1O,63%,-14%,0%,-18%,?,.,
CCOc1ccc(NS(=O)(=O)c2ccc(N)cc2)cc1,16%,0%,-20%,5%,-3%,.,
COc1cccc(CNS(=O)(=O)c2ccc3c(c2)C(C(C)C)C(=O)N3)c1 (centres undefined),11%,-13%,-3%,-9%,.,.,
Cc1c(CCC(=O)O)c(=O)oc2c(C)c3occ(-c4ccc(Cl)cc4)c3cc12,13µM*,89µM*,22µM*,22µM*,56µM*,?,
CCn1c(CSc2nnc3ccccn23)nc2cc(C(=O)O)ccc21,-20%,-9%,?,?,37%[57.1 µM],.,
CC(=O)Nc1ccc(S(=O)(=O)N(C)c2ccc(OCCOc3cccc(C)c3)cc2)cc1,32µM*,?,.,20µM*,?,?,Pol kappa inh-2=38*
CCC(=O)OC1(C)C(=O)C=C2C=C(CCCC(=O)OC)OC=C2C1=O (centres undefined),?,?,.,25µM*,-16%[11.6 µM],54*,
CCCN1CNc2c(c(=O)[nH]c(=S)n2CCC(C)(C)C)C1,13%,1%,.,.,.,.,
C[n+]1ccc(/C=C/c2ccccc2O)c2ccccc21,-10%,1%,16%,1%,-8%,.,
O=C(/C=C/c1ccc(NC(=O)c2ccccc2-c2ccccc2C(=O)O)cc1)c1ccccc1,?,-25%,-25%,11µM*,?,30*,
Cc1nn(-c2ccccc2)c(C)c1-c1cc(C(=O)N/N=C/c2ccc(O)cc2)[nH]n1,20µM*,79µM*,10µM*,28µM*,-16%,43*,
COc1ccc2cc(C(=O)NCc3ccccc3)c(=Nc3ccc(C(=O)O)cc3)oc2c1,12%,-7%,1%,32µM*,-8%,?,
Cc1ccc(C)c(S(=O)(=O)c2nnn3c2nc(N2CCCCC2)c2sccc23)c1,12%,5%,1%,-12%,.,.,
S=C(NCc1ccco1)NCc1ccco1,?,?,.,?,-4%[11.6 µM],?,
Cc1ccc(Cl)cc1NC(=O)CCn1cnc2ccccc2c1=O,?,-6%[60.1 µM],?,45µM*,.,76*,
CCN(CC)c1ccc(/C=C2/SC(=O)N(C(C)C)C2=O)o1,-6%,1%,-1%,-27%,-21%,.,
O=C(Nc1ccc(Cl)cc1C(=O)O)c1ccc2c(c1)C(=O)N(Cc1ccco1)C2=O,35µM*,?,?,79µM*,-30%[57.1 µM],?,
CC1CCN(S(=O)(=O)N2CCC(C(=O)NCc3ccccc3Cl)CC2)CC1,2%,-8%[60.1 µM],1%,3%,.,.,
O=C(O)c1cc(-c2ccc(/C=N/NC(=S)Nc3ccccc3)o2)ccc1Cl,35µM*,79µM*,28µM*,20µM*,?,?,Pol kappa inh-2=75*
CC(=O)c1sc2nc(CSc3nnnn3-c3ccccc3)[nH]c(=O)c2c1C,11µM*,?,13µM*,10µM*,28µM*,67*,
O=C(O)c1cc(C(=O)O)cc(N2C(=O)CSC2=S)c1,22µM*,89µM*,2%,?,-24%[11.6 µM],30*,Pol kappa inh-2=?
O=C(N=Nc1c(O)[nH]c2ccc([N+](=O)[O-])cc12)c1cc(-c2ccccc2Cl)nc2ccccc12,?,-12%[60.1 µM],?,?,-20%[11.6 µM],.,Pol kappa inh-2=?
CC1CCC2(C1)N=C(Nc1nc3ccccc3o1)NC1=C2C(=O)CCC1 (centres undefined),.,.,.,.,.,.,HEK293 viability=?
CCOc1cc(/C=C2\CCCC(C(=O)C(F)(F)F)=C2O)ccc1O,8%,0%,50µM*,?,-33%,.,Pol kappa inh-2=75*
Cc1ccc2c(CC(=O)OCC(=O)N(CC(C)C)c3c(N)n(Cc4ccccc4)c(=O)[nH]c3=O)coc2c1,25µM*,?,.,20µM*,-35%,38*,
SMILES,POLI inh,Pol kappa inh-1,Pol beta inh,Pol eta inh-1,WRN inhibitor,Pol eta inh-2,others
O=C1CN(C(=O)COC(=O)c2ccc([N+](=O)[O-])s2)c2ccccc2N1,?,-11%,.,22µM*,-1%,?,
Cc1ccc(OCC(=O)N/N=C\c2ccc(-c3cccc(C(=O)O)c3)o2)c(C)c1,?,50µM*,20µM*,3.5µM*,?,30*,
COc1ccc(/C=C/C(=O)OCC(=O)Nc2ncc(Cl)cc2Cl)cc1,-22%,-8%,.,?,-21%,.,
c1ccc(CNc2ncnc3nc(N4CCOCC4)[nH]c23)cc1,6%,7%,.,.,.,.,
O=C(O)c1ccc(COCC(F)(F)C(F)F)o1,-16%,-24%,28µM*,18µM*,-13%[57.1 µM],?,
O=C1Nc2c(Cl)cc(Cl)cc2C1=O,?,?,.,?,-5%[11.6 µM],?,
O=C(NC1(O)C(=O)c2ccccc2C1=O)c1c(Cl)cccc1Cl,1.6µM*,-13%,11%,45µM*,-6%[11.6 µM],?,GALK inh confirm=24µM*;GALK redox cs=9.4µM*;HEK293 viability=14%
O=C(CSc1nc2ccccc2c(=O)n1-c1ccccc1)NC(=O)CN1CCCC1=O,?,?,13µM*,45µM*,-4%[11.6 µM],?,
CCc1cc(=O)oc2c(CN3CCCC3)c(O)c(Cl)cc12,10%,-4%,0%,-10%,-4%,.,

# Screening results: PubChem BioAssay, National Center for Advancing Translational Sciences (NCATS)
